The list is not random: actives were taken first. Their share in the collection is about 3%.
SENP6 inh – SENP6 protease inhibition; 1.8% of 330,000 active; Recombinant SENP6 catalytic domain, aminoluciferin luminescence; inhibition, % at 10 µM; Q9GZR1;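 active = inhibition above about 50% at the single tested dose, limit read from the data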;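 also: plate controls were DMSO wells with enzyme for no effect and DMSO wells lacking enzyme for full effect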
TRAIL sens C8 – sensitizes caspase-8 expressing cells to TRAIL | 1% of 360,000 active | NB7+C8 cells + TRAIL, ATPlite viability luminescence | inhibition (viability loss, TRAIL sensitization), % at 10 µM | AID 624354;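 active = compounds causing at least 50% loss of cell viability in the single-dose screen, relative to plate controls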
PPC-1+TRAIL kill – kills PPC-1 cancer cells in the presence of TRAIL; PPC-1 cells + TRAIL, ATPLite viability luminescence; cell killing (% activity), % at 4 µM or 5 µM; AID 1443; 0.41% of 220,000 active;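 active = cell killing above 50% in the first pass at 4 µM, then a duplicate retest at 5 µM averaging 50% or more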;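 also: plate controls were cells with TRAIL plus DMSO for no effect and medium-only wells lacking cells for full effect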
SENP8 block-1 – SENP8 (human) protease inhibition; recombinant SENP8, Nedd8 substrate fluorescence; AID 602440; inhibition, % at 20 µM; 0.64% of 360,000 active; Q96LD8; in the data active = inhibition mostly above about 40%, no sharp cut-off; inactive = mostly below about 27%
Target sequence (Q96LD8 whole entry, looked up): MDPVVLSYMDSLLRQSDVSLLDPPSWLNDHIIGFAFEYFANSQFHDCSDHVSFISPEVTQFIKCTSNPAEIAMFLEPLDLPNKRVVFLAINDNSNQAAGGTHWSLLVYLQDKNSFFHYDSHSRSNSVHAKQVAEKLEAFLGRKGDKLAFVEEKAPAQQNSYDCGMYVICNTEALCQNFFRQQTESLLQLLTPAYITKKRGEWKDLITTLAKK
SENP7 inh – SENP7 protease inhibition | Q9BQF6 | recombinant SENP7, Z-RLRGG-aminoluciferin luminescence, 40 min | inhibition, % at 5 µM | 1.5% of 330,000 active;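 active = inhibition above about 50% at the single test dose, limit read from the data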;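 also: plate controls were DMSO with enzyme for no effect and no enzyme buffer wells for full effect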
Target sequence (Q9BQF6 706-1050 limits assumed): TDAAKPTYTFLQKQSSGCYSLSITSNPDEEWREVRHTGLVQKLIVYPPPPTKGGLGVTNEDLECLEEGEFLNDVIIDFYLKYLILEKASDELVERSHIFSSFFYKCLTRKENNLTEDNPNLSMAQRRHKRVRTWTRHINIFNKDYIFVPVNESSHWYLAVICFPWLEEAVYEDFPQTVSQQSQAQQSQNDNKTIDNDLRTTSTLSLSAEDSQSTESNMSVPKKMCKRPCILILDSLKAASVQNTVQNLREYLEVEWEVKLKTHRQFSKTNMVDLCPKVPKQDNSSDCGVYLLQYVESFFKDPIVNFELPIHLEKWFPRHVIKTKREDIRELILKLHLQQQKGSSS
SENP8 block-2 – SENP8 protease inhibition; purified SENP8, Z-RLRGG-aminoluciferin cleavage, luminescence; inhibition, % at 10 µM; 1.2% of 330,000 active; in the data active = inhibition above about 50%
* hit, by the source's call; . = no result shown.

SMILES	SENP6 inh	TRAIL sens C8	PPC-1+TRAIL kill	SENP8 block-1	SENP7 inh	SENP8 block-2
CCN(CC(=O)Nc1c(F)cccc1F)C(=O)c1ccc2ncsc2c1	-18	0	.	4	-4	-7
COc1ccc(C[C@H](N)C(=O)N[C@H]2[C@@H](O)[C@H](n3cnc4c(N(C)C)ncnc43)O[C@@H]2CO)cc1	-3	92*	.	5	1	4
COc1ccc(/C=N/Nc2nn3cnnc3c3ccccc23)cc1	-9	0	-1	-231	6	-4
O=C(COC(=O)CCC(=O)c1ccc(F)cc1)NCc1ccccc1Cl	-13	-2	.	0	-4	6
CCN(Cc1nc(-c2ccc(OC)cc2)no1)C(=O)c1ccoc1C	-3	-5	.	0	-2	3
Cc1cccn2cc(-c3ccc(F)cc3)cc12	-6	1	3	-310	2	7
Cc1ccc(S(=O)(=O)N2CCCCC2)cc1NC(=O)COC(=O)c1cccn1C	6	10	.	6	7	2
COc1ccc(C(=O)NOCc2ccccc2)cc1	19	56*	.	11	17	4
Cc1cc([N+](=O)[O-])ccc1NCc1cccc2ccccc12	-20	-14	.	17	-6	7
Cc1ccc(Cl)cc1N1CCN(C(=O)c2cc3c(=O)[nH]c4ccccc4c3n2C)CC1	-6	48	50*	-7	-3	-9
CC1(C)CC(Cc2ccc(C(=O)c3ccccc3)cc2)N(C(=O)OC(C)(C)C)N1 (stereo unspecified)	.	16	.	-31	.	.
COc1ccc(C)cc1NC(=O)c1cc(S(=O)(=O)N2CCOCC2)cn1C	9	5	.	-4	1	9
COc1cc(/C=N/N=C2/C(=O)Nc3ccccc32)ccc1O	2	74*	22	35	-1	-12
Oc1ccc(/C=N/NC(=S)Nc2cccnc2)c(O)c1O	.	-18	4	56*	.	.
Nc1nc(N)c2cc(Sc3ccc(Cl)cc3)ccc2n1	.	73*	.	-478	.	.
CCc1nc2ccc(C(=O)Nc3ccc4c(c3)OCO4)cc2nc1CC	13	10	7	16	50	51*
CCN(CC)C(=O)Cn1cc(S(=O)(=O)CC(=O)Nc2ccccc2F)c2ccccc21	-16	0	.	-7	-3	-3
COc1ccccc1NOC(=O)CCOc1ccccc1	.	-12	.	6	.	.
CN(C)c1ccc(NC(=O)c2cccc(C(=O)Nc3ccc(N(C)C)cc3)n2)cc1	32	53*	34	34	14	32
COc1ccccc1OCCNC(=O)CNC(=O)c1ccc2c(c1)OCO2	0	8	.	-4	0	9
COc1cccc(C(N)=O)c1	-22	2	.	7	-22	-18
Cc1ccc(C(=O)O/N=C\c2ccc(N3CCOCC3)c([N+](=O)[O-])c2)cc1	-38	-1	18	30	-3	-15
Cc1cccc(NC(=O)CNC(=O)Cn2ncc(Cl)c(Cl)c2=O)c1C	1	74*	.	3	-4	5
CCS(=O)(=O)c1ncc(Cl)c(C(=O)Nc2ccccc2OC)n1	-8	89*	.	18	16	-6
Cc1ccc(CONC(=O)c2ccccc2)cc1	31	10	12	-1	15	-6
SMILES	SENP6 inh	TRAIL sens C8	PPC-1+TRAIL kill	SENP8 block-1	SENP7 inh	SENP8 block-2
O=C(NCCCn1ccnc1)c1ccc(Cl)s1	4	0	.	-8	-5	8
O=C(CCc1ccc(S(=O)(=O)N2CCOCC2)cc1)N/N=C/c1ccc(O)c(O)c1O	-5	49	10	39*	8	-3
N/C(=N\OC(=O)c1ccncc1)c1cccc([N+](=O)[O-])c1	25	4	.	9	-12	-3
CCN(CC)C(=O)CSc1ncnc2c(-c3ccc(OC)cc3)nsc12	51*	.	.	.	34	52*
C#CCOc1ccc(/C=C2/C(=O)N(c3cccc(C(=O)O)c3)N=C2C)cc1OC	22	6	.	26	45	-7
Cc1ccc(NC(=O)CNc2ccccc2N2CCCC2=O)cc1S(=O)(=O)N1CCOCC1	-2	0	.	0	-2	1
O=C1OCCC1=COCCCCCOC=C1CCOC1=O	.	-7	.	9	.	.
COc1ccc(-n2sc3ccccc3c2=O)cc1	.	-7	.	23	.	.
COc1cc(OC)c(C2CC(=O)N3CN(C)CSC3=C2C#N)cc1OC (stereo unspecified)	-4	3	14	79*	4	0
CCOc1ccc2nc(NC(=O)CN3CCC(n4nnc5cc(C(F)(F)F)ccc54)CC3)sc2c1	-6	56*	13	12	-10	-11
O=C(NCCC(=O)N(Cc1ccco1)Cc1cccs1)c1ccc(Br)cc1	-7	8	.	8	7	5
CCOc1ccc2nc3cc(NCc4ccc(OC)cc4)ccc3c(N)c2c1	51*	29	.	-298	41	37
Oc1ccc(CCNc2c3ccccc3nc3ccccc23)cc1O	-15	71*	.	-211	0	2
COc1cc(/C=C2\C(=O)N(CCC#N)N=C2C)c(Br)cc1OC(C)C	40	-4	12	46*	24	4
COCCNc1ncnc2c1cnn2Cc1ccccc1Cl	2	-1	.	14	2	5
CC(C)Cc1csc(NC(=O)c2ccc(F)cc2)c1C(=O)O	89*	3	-8	-49	2	84*
CCc1ccc(NC(=O)c2nc(S(=O)(=O)Cc3ccccc3)ncc2Cl)cc1	4	96*	.	13	-11	-7
CC(C)CCn1c(SCC(=O)NC2CC2)nc2cc(Cl)ccc2c1=O	-13	-1	.	10	-6	-4
CC12CCC(O)CC1=CCC1C2CCC2(C)c3[nH]ncc3CC12 (stereo unspecified)	.	8	.	11	.	.
NC(c1csc(NC(=O)Nc2ccc(OC(F)(F)F)cc2)n1)C1CCCCC1 (stereo unspecified)	.	85*	.	7	.	.
Cc1nn(-c2ccccc2)c(C)c1NC(=O)COC(=O)C1CC(=O)N(CCc2ccccc2)C1 (stereo unspecified)	-2	-7	.	-2	-3	-3
Cc1ccc(S(=O)(=O)/N=C2\C=C(NS(=O)(=O)c3ccccc3)C(=O)c3ccccc32)cc1	.	-17	.	74*	.	.
Brc1ccc(-c2nnc(-c3cccc(Br)c3)o2)cc1	-4	-1	1	-1	7	-13
NC(=O)c1ccsc1NC(=O)c1coc2ccccc2c1=O	83*	52*	29	13	79*	66*
O=C(CCl)N(c1ccccc1)C1CCCCC1	-27	95*	16	3	-16	-8
CCN(CC)c1ccc(N2C(=O)CSC2=S)cc1	7	2	.	55*	14	3
Cc1sc2ncnc(N/N=C/c3ccc(O)cc3)c2c1C	-7	22	11	8	3	-9

High-throughput results: PubChem BioAssay, Sanford-Burnham Center for Chemical Genomics
